Screens from PubChem BioAssay.
Compounds with a hit are over-represented: about 2.4% of the library has one in this group of screens.
POLH inh: qHTS for Inhibitors of Polymerase Eta; recombinant Pol eta, fluorescent DNA replication assay; DNA polymerase eta (Homo sapiens), Q9Y253; AID 588591, 2011; Potency, µM (highest dose often 114 µM), most hits filed as inhibitors; 1.2% of 390,000 active
Target sequence (Q9Y253 whole entry, looked up): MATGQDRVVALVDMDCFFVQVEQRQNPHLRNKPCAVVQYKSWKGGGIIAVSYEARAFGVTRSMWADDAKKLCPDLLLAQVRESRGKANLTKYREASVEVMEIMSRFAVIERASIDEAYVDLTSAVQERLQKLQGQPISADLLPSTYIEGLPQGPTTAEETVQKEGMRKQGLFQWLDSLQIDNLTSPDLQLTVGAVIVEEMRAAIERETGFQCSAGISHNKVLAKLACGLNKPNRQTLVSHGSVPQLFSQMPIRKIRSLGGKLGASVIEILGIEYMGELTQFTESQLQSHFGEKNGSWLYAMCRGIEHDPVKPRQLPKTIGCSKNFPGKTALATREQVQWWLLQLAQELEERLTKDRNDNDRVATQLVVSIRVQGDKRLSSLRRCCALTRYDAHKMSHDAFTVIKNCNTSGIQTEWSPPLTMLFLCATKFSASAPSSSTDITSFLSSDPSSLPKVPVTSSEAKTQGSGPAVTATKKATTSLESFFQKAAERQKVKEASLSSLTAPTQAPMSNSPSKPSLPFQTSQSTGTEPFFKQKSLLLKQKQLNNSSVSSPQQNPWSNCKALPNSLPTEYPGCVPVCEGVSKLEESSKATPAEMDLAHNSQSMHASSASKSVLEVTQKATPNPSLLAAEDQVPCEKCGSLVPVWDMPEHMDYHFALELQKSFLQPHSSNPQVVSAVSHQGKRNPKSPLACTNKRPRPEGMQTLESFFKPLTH
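Fluorescent replication assay: 50 nM final substrate added after a 15 min room-temperature compound preincubation with 10 nM enzyme. Signal taken at 0 min and again at 10 min.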
POLK inh: qHTS for Inhibitors of Polymerase Kappa | AID 588579, 2011 | purified Pol kappa, fluorescent DNA synthesis assay, 10 min | Potency, µM (series often up to 107 µM), hits mostly inhibitors | 0.53% of 400,000 active
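Kinetic fluorescence readout at 0 and 10 min followed reaction start with substrate at 50 nM final. Beforehand, enzyme (10 nM Pol kappa) stood 15 min with compound at room temperature; buffer-only wells were negative controls.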
FEN1 inh: qHTS Assay for the Inhibitors of Human Flap endonuclease 1 (FEN1); Recombinant FEN1 flap cleavage, fluorescence, 15 min; Potency, µM (top dose mostly 114 µM), usual class: inhibitors; 0.35% of 390,000 active; AID 588795, 2011; note: nearly all actives have a fitted effect of over 65% in size
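Compounds are tested as a concentration series against 10 nM FEN1; after a 15 min room-temperature preincubation, 50 nM substrate starts cleavage, with plate reads at 0 and 15 min. Normalized responses are fitted by a Hill equation.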
WRN helicase inh: qHTS for Inhibitors of WRN Helicase; WRN helicase unwinding, fluorescent forked duplex, kinetic; Potency, µM (series often up to 114 µM), hits mostly inhibitors; 0.46% of 360,000 active; AID 651768, 2012; note: nearly all actives have a fitted effect of over 55% in size
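WRN at 20 nM final was preincubated with compound for 15 min at room temperature; reaction started with 100 nM forked duplex oligonucleotide carrying fluorophore and quencher plus 2 mM ATP (final). Unwinding followed kinetically by red fluorescence (ex 525/em 598 nm).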
POLB inh: qHTS Assay for Inhibitors of DNA Polymerase Beta. Pol beta primer extension/strand displacement, fluorescence kinetic. Potency, µM (doses to about 114 µM), hits mostly inhibitors. 1.3% of 340,000 active. AID 485314, 2010
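Reaction started by 50 nM substrate onto compound-treated Pol beta (10 nM, 15 min preincubation, room temperature); plates read at 0 min and 10 min. Normalized concentration-effect data fitted by four-parameter Hill equation.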
POLI inh: qHTS for Inhibitors of Polymerase Iota; DNA polymerase iota (Homo sapiens), Q9UNA4; Pol iota fluorescent replication assay, 10 min; 1% of 390,000 active; Potency, µM (doses to about 115 µM), hits mostly inhibitors
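Pol iota at 10 nM preincubated 15 min with compounds at room temperature; reaction started with fluorescent substrate, 50 nM final. Fluorescence read kinetically at 0 and 10 min; buffer-only wells as negative control.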
Each line names hits and unclear results; the compound was inactive in the other large screens. Calls come from the whole dose curve; as a rule, active = well fitted curve in the direction sought with a large enough effect; inconclusive = small, poorly fitted or top-dose-only effect, or another doubt; inactive = no such curve, though single readings can be large; an effect the other way counts as inactive or inconclusive.

COc1cc(CNc2ccc(O)cc2)cc(Br)c1OCc1ccccc1	POLH inh inconclusive, FEN1 inh inconclusive, POLI inh 16µM
O=C(CC1CCCC1)NNC(=O)c1ccccc1O	none (no result: POLK inh, FEN1 inh, POLB inh, POLI inh)
NC(=O)CC(NC(=O)Cc1ccc(Cl)cc1)c1ccc(NCCCN2CCCC2=O)c([N+](=O)[O-])c1 (centres undefined)	none
C#CCOCCOCCOCCNc1nc(N2CCN(C(=O)CCCCCCCCCCNC(=O)[C@H](CCCCN)n3cc(C[C@@H](C)CC)nn3)CC2)nc(N2CCN(C(=O)CCCCCCCCCCNC(=O)[C@H](CCCN=C(N)N)n3cc(C[C@@H](C)CC)nn3)CC2)n1	POLH inh 28.2µM, FEN1 inh 25.1µM, WRN helicase inh 31.6µM (no result: POLB inh)
COc1ccc(C2C(C(=O)/C=C/c3ccco3)=C(O)C(=O)N2CCN2CCOCC2)cc1 (centres undefined)	POLB inh inconclusive, POLI inh 20µM
N#Cc1ccccc1/C=N/Nc1nc(-c2ccccc2)c2cc(Br)ccc2n1	POLB inh inconclusive
CCOc1ccc2nc3cc(N)ccc3c(N)c2c1	POLK inh 22.4µM (no result: POLH inh, FEN1 inh, WRN helicase inh, POLB inh, POLI inh)
O=C(c1ccccc1)N(c1ccccc1)c1ccccc1O	POLH inh inconclusive (no result: POLB inh)
c1coc(-c2nnc(-c3ccco3)nn2)c1	POLH inh 8.9µM, POLK inh 18µM, FEN1 inh 45µM, WRN helicase inh 20µM, POLB inh 7.9µM, POLI inh inconclusive
O=C(Nc1ccc(S(=O)(=O)Nc2nccs2)cc1)c1ccc(S(=O)(=O)N2CCOCC2)cc1	none
COc1[nH]c(/N=C/c2ccco2)c(C#N)c1C#N	FEN1 inh inconclusive, POLI inh 71µM (no result: POLH inh, WRN helicase inh, POLB inh)
CC(C)c1ccc(S(=O)(=O)N2CCN(C(=S)NCc3ccco3)CC2)cc1	POLI inh inconclusive
COc1ccc(NC(=S)NC(=O)/C=C/c2ccco2)cc1	POLB inh inconclusive
C=CCn1c(SCC(C)=O)nc2scc(-c3ccco3)c2c1=O	POLH inh 40µM, POLK inh inconclusive, FEN1 inh inconclusive, WRN helicase inh inconclusive, POLB inh 10µM, POLI inh inconclusive
CN(Cc1ccco1)c1ccnc(-c2cccnc2)n1	POLK inh 25µM (no result: POLH inh, FEN1 inh, WRN helicase inh, POLB inh, POLI inh)
CCOC(=O)c1ccc(NC(=O)COc2ccc(-n3cnnn3)cc2)cc1	POLH inh inconclusive, POLB inh 31.6µM, POLI inh inconclusive
O=c1[nH]c(O)c(/C=C2\C=Nc3ccc(Br)cc32)[nH]1	POLH inh inconclusive, POLB inh 20µM
CC1Cc2cc(/C=C3/SC(=S)NC3=O)ccc2O1 (centres undefined)	none
CC(C)N(CCCNC(=O)CC1Oc2ccccc2NC1=O)Cc1ccccc1 (centres undefined)	none
Cc1ccnc(SCC(=O)Nc2sccc2C#N)n1	POLK inh inconclusive, POLB inh 31.6µM, POLI inh inconclusive
O=C1Nc2ccccc2C1(O)c1ccccc1O (centres undefined)	none
Cc1c(C(=O)OCc2ccccc2)[nH]c2c1C(=O)CC(c1ccco1)C2 (centres undefined)	POLH inh 22µM, POLK inh inconclusive, FEN1 inh inconclusive, WRN helicase inh 50µM, POLB inh 11µM
CCOC(=O)C1=C(C)N=c2s/c(=C\c3ccc(OCC(=O)O)cc3)c(=O)n2C1c1ccc(OC(C)C)cc1 (centres undefined)	POLH inh inconclusive, POLI inh inconclusive
Nc1c(O)cccc1C(=O)O	POLK inh inconclusive, POLI inh 40µM (no result: POLB inh)
CCCCCCc1nnc(NC(=O)c2ccco2)s1	none
Cc1c(Cl)cnc(NC(=O)COC(=O)CCc2nc3ccccc3s2)c1Cl	none
CCOc1ccc(OCC(=O)OC(C)C(=O)NC2CCCC2)cc1 (centres undefined)	none (no result: POLB inh)
Cc1cccc2c1-c1sc(C(=O)NCCc3ccc(Cl)cc3)cc1CO2	POLB inh 8.91µM, POLI inh inconclusive (no result: WRN helicase inh)
COc1ccc(NC(=S)N2CCC(NC(=O)c3ccccc3C)CC2)cc1	none
COc1ccc(/C(C)=N/OCC(=O)N=Nc2c(O)[nH]c3ccccc23)cc1	none
CC(=O)N1c2ccc(S(=O)(=O)N3CCC(C(=O)Nc4cccc(C)c4C)CC3)cc2CC1C (centres undefined)	none
COc1ccc(CCn2c(C3CCCCC3)nc3c(c(=O)c4ccccc4n3C)c2=O)cc1	POLB inh inconclusive
Cc1ccc(OCc2ccc(C(=O)O)o2)cc1C	none
CC(CCc1ccc(O)cc1)N1CCC(Oc2ccc(C(=O)N3CCCC3)cc2)CC1 (centres undefined)	POLB inh inconclusive
O=C(CNC(=O)c1ccccc1)OCc1cccc([N+](=O)[O-])c1	none
COc1ccccc1NC(=O)CN(C)S(=O)(=O)c1cc(C)ccc1OC	none
Nc1ccc(O)c([N+](=O)[O-])c1	POLI inh 79µM (no result: POLB inh)
CC(=O)Nc1ccc(NC(=O)c2cc(S(=O)(=O)N3CCCCC3)ccc2C)cc1	POLI inh inconclusive (no result: POLB inh)
C=CCn1c(SC(F)F)nc2scc(-c3ccco3)c2c1=O	none
Cc1nn(C2CCS(=O)(=O)C2)c(Cl)c1/C=C/C(=O)OCC(N)=O (centres undefined)	none
CCC(C)C(=O)OCC1(c2ccc(C)cc2OC(=O)C(C)C)CO1 (centres undefined)	POLB inh 40µM, POLI inh inconclusive
CCc1ccccc1NC(=O)CCS(=O)(=O)c1ccc(Br)cc1	POLB inh 35µM
CCn1c(SC)nnc1-c1nnc(SC)n1CC	none
Cc1ccccc1-n1nc2c(c1NC(=O)c1c(-c3ccccc3Cl)noc1C)CSC2	FEN1 inh inconclusive, POLI inh 79µM
COc1ccc(-n2ncc(C(=O)N3CCN(C4CCCCC4)CC3)c2C2CCN(C(=O)OC(C)(C)C)CC2)cc1	none (no result: WRN helicase inh)
Cc1nnc(N2CCCC(C(=O)NCc3ccc(OC(C)C)cc3)C2)c2nn(-c3ccccc3)c(C)c12 (centres undefined)	none
Cc1cc(Cl)ccc1OCC(=O)OC(C)C(=O)N(C)C (centres undefined)	POLH inh inconclusive, POLB inh inconclusive, POLI inh 50.1µM
CCOc1ccc(NC(=O)NNC(=O)c2cc3ccccc3cc2O)cc1	POLB inh inconclusive, POLI inh 79µM
O=C(O)c1ccccc1NS(=O)(=O)c1cccc(-n2sc3ccccc3c2=O)c1	POLH inh 50.1µM, FEN1 inh 89.1µM, WRN helicase inh 11.2µM, POLB inh inconclusive, POLI inh 25.1µM
c1ccc(Cc2nnc3sc(-c4ccco4)nn23)cc1	POLH inh 25µM, POLK inh 79µM, FEN1 inh inconclusive, WRN helicase inh inconclusive, POLI inh 40µM
COc1ccccc1C(=O)O/N=C(\N)c1ccccn1	none
